# Lassa entry inh – Lassa virus entry inhibition | Lassa virus pseudotype entry inhibition, cell reporter | Potency, µM (doses to about 37.9 µM), for the others: top-dose activity change, negative = inhibition, most hits filed as inhibitors | 1.2% of 300,000 active; calls by dose curve; tested in HEK293 cells; also: nearly all actives have a fitted effect of over 50% in size
# FMDV inh – blocks foot and mouth disease virus; FMDV antiviral cell-based qHTS; Potency, µM (series often up to 57.9 µM), for the others: top-dose activity change, negative = inhibition, usual class: inhibitors; 1.2% of 410,000 active; AID 1159524; calls by dose curve; tested in HEK293T cells; also: read-out not given here; nearly all actives have a fitted effect of over 45% in size
# VACV mCherry inh – inhibitors of vaccinia virus infection (mCherry reporter signal); Vaccinia virus mCherry reporter infection, fluorescence; Potency, µM (series often up to 36.5 µM), without a hit: top-dose activity change, negative = inhibition, hits mostly inhibitors; 0.63% of 310,000 active; AID 720579; calls by dose curve; tested in A549 cells; also: nearly all actives have a fitted effect of over 35% in size
# Marburg entry inh – Marburg virus entry inhibition. Potency, µM (top dose mostly 37.8 µM), without a hit: top-dose activity change, negative = inhibition, most hits filed as inhibitors. Marburg virus pseudotyped entry inhibition, cell reporter. 1.8% of 300,000 active; calls by dose curve; tested in HEK293 cells
# VACV Venus inh – inhibitors of vaccinia virus (Venus reporter) | AID 720580 | Vaccinia virus Venus reporter expression, fluorescence | Potency, µM (highest dose often 36.5 µM), for the others: top-dose activity change, negative = inhibition, most hits filed as inhibitors | 0.46% of 330,000 active; calls by dose curve; tested in A549 cells; also: nearly all actives have a fitted effect of over 30% in size
# HCV inh – blocks hepatitis C virus; Huh7.5.1 HCVcc-Cre infection, luciferase reporter, 44 h; Potency, µM (top dose mostly 41.8 µM), for the others: top-dose activity change, negative = inhibition, usual class: inhibitors; 3.4% of 340,000 active; AID 651820; active = well fitted inhibition curve with a large enough effect; inconclusive = small, poorly fitted or top-dose-only effect, or another doubt; inactive = no such curve, though single readings can be large or run the other way
#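 After 44 h co-culture of compound, cells and HCVcc-Cre (~0.5 moi), substrate is added for 15 min at room temperature and luciferase measured over 15 sec. Cells were seeded at 1,000/well and pre-cultured 4 h.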
# * hit, by the source's call; i = inactive; ? = inconclusive; / = no result given; ! = not confirmed by another sample; [ ] = remark or other dose. Rows were chosen to be rich in hits. Some 5.3% of all compounds tested hit in one or more screens of this group. % is scaled to controls: 0 for no effect and ±100 for the full control effect; potency is read from the fitted curve at half-maximal effect.
SMILES,Lassa entry inh,FMDV inh,VACV mCherry inh,Marburg entry inh,VACV Venus inh,HCV inh
COc1ccc(C(=O)NCCc2c[nH]c3ccccc23)cc1S(=O)(=O)N1CCCCC1C (configuration not stated),?,-23%,-9%,?,-19%,?
O=S(=O)(Nc1cccc2ncccc12)c1cccs1,?,20µM*,13µM*,?,?,?
Cc1cccn2c(=O)c(C=O)c(N3CCCCC3)nc12,25%,-9%,-7%,?,-16%,15%
O=C(c1ccco1)N(CCCN1CCOCC1)c1nc(-c2ccc(Cl)cc2)cs1,?,?,-21%,?,-9%,11µM*
CN(c1ccc(OCC(=O)N2CCN(C/C=C/c3ccccc3)CC2)cc1)S(=O)(=O)c1cccs1,/,?,/,/,/,11µM*
CC(=S)/C=C1\Sc2ccccc2N1C,-6%,/,i,?,4%,2%
CCN(CC)CCCNC(=O)c1cc(-c2ccc(Cl)c(Cl)c2)on1,-20%,0%,i,?,?,1.4µM*
Cc1ccc(NC(=O)CSc2nnc(CSc3nc(C)cc(C)n3)n2Cc2ccco2)c(C)c1,2%,13%,i,7%,-12%,11µM*
CC(C)(C)c1ccc(O[C@@H]2[C@H](O)CO[C@@H]2/C=C/C#Cc2ccccc2)cc1,/,/,/,-16%[14.2 µM],/,/
CCOC(=O)C1CCCN(C(=O)c2ccc3c(c2)N(C)C(=O)/C(=C/c2ccccc2Cl)S3)C1 (configuration not stated),?,?,-11%,-25%[46.1 µM],-21%,11µM*
Cc1cccc(OCc2nc(C#N)c(NCc3ccccc3Cl)o2)c1,16%[46.1 µM],11%,-16%,-29%[46.1 µM],-3%,/
C=CCn1c(O)c(/C=C2\C=NN=C2c2ccccc2)sc1=S,?,-18%,-4%,?,-30%,?
Cc1cccc2cc(CN(C(=O)c3ccc(N4CCCCC4)cc3)C3CC3)c(N3CCC(O)CC3)nc12,/,-9%,-21%,/,-5%,/
COC(C(C)/C=C/CC(=O)OCCCc1ccccc1)C1CCCCC1 (configuration not stated),/,/,/,5%[14.2 µM],/,/
COc1ccc(CNC(=O)c2cccc(S(=O)(=O)N3CCN(c4ccc(F)cc4)CC3)c2)cc1,?,-20%,-22%,?,-23%,7.1µM*
Cc1ccc(NC(=O)CCCSc2ccccc2)cc1S(=O)(=O)N1CCOCC1,?,28µM*,?,?,-20%,?
CCC(CC)C(=O)Nc1ccc(OCc2cc(=O)n3ccc(C)cc3n2)cc1,-18%[46.1 µM],-10%,-12%,/,3%,/
CN(C1CCCCC1)S(=O)(=O)c1ccc(NC(=O)C2CCCCC2)cc1,?,-22%,/,?,/,14µM*
O=C(NC1CC1)c1sc2ccccc2c1Cl,10%[46.1 µM],42%,-14%,?,-2%,-7%
Cn1c(=O)c(C(=O)COC(=O)c2cc(-c3ccccc3)nc3ccccc23)c(N)n(Cc2ccccc2)c1=O,4%,/,/,-27%,/,0%[8.37 µM]
O=c1[nH]c(CSc2nc3ccccc3o2)nc2c1cnn2-c1ccccc1,-4%,-7%,/,7%,-8%,-8%
CCN(CC)S(=O)(=O)c1ccc(C(=O)C(C#N)c2ccccn2)cc1 (configuration not stated),-5%,/,-6%,1%,4%,10µM*
COc1ccc(-c2nc(-c3cccs3)no2)cc1,1.8µM*,7.1µM*,-12%,?,-18%,0%
O=C(/C=C/Nc1ccc(F)cc1Br)c1ccccc1,2µM*,2.8µM*,3%,?,-3%,0%
CCCCC(c1nnnn1CS(=O)(=O)c1ccc(C)cc1)N1CCN(c2ccccc2)CC1 (configuration not stated),?,-14%,-22%,14µM*,-19%,0%
SMILES,Lassa entry inh,FMDV inh,VACV mCherry inh,Marburg entry inh,VACV Venus inh,HCV inh
CCN(C[C@H]1N[C@@](CC)(C(=O)OC)[C@H]2C(=O)N(C)C(=O)[C@@H]12)C(=O)Nc1ccc(OC)cc1,/,2%,i,/,0%,-55%
COc1cc(OC)cc(OC(=O)C2CCN(C(=O)c3ccc(Cl)cc3)CC2)c1,/,-9%,/,/,/,6%
O=C(c1ccc2c(=O)n(CCc3ccccc3)c(=O)[nH]c2c1)N1CCN(c2ccccc2)CC1,?,-26%,-4%,10%[46.1 µM],-2%,-27%
COc1ccc(CCn2c(C)cc(C(=O)CCl)c2C)cc1OC,/,20µM*,/,/,/,?
CC(=O)c1c(C)[nH]c(C(=O)COc2ccc3ccc(=O)oc3c2)c1C,2%[46.1 µM],28µM*,-25%,?,-24%,8.9µM*
CC(=O)c1c(C)[nH]c(C(=O)OCC(=O)Nc2cccc(S(=O)(=O)N3CCCC3)c2)c1C,?,14µM*,-6%,?,-24%,?
CCOC(=O)c1sc(NC(=O)CSc2nnc(Cc3ccccc3)o2)c(C#N)c1C,-16%,32µM*,/,28%,12%,15%
Cc1cc(C(=O)COC(=O)CC2Sc3ccccc3NC2=O)c(C)n1-c1cccc(C(F)(F)F)c1 (configuration not stated),0%,12%,i,1%,-6%,?
Cc1cc(C)c2cc(CN(CCN3CCCC3)C(=O)Nc3ccc(F)cc3)c(=O)[nH]c2c1,?,3%,/,4µM*,-22%,?
Fc1ccc(N2CCN(Cc3ccc4c(c3)CN(Cc3cccn3-c3cccnc3)CCO4)CC2)cc1,/,?,-5%,/,-4%,/
O=C(COc1ccc(CO)cc1)Nc1ccc(F)cc1,1%,/,-13%,14%,-13%,-1%
COc1ccc(NS(=O)(=O)c2ccc(N3CCOCC3)c(NC(=O)c3ccccc3Cl)c2)cc1,1.6µM*,67%,-25%,?,-10%,?
O=C(NCCN1CCOCC1)c1cc(-c2ccc(Cl)c(Cl)c2)on1,12%,-5%,-6%,11%[46.1 µM],-5%,4%
Nc1c(C(O)(C(F)(F)F)C(F)(F)F)cc(C(O)(C(F)(F)F)C(F)(F)F)c2ccccc12,22µM*,?,11µM*,11µM*,?,?
Cc1nn(C)c(C(=O)Nc2ccc(S(=O)(=O)NC34CC5CC(CC(C5)C3)C4)cc2)c1Br,?,-19%,13µM*,?,?,10µM*
Cc1ccc(C(C(=O)NC(C)(C)C)N(Cc2cccs2)C(=O)c2ccc3c(c2)OCCO3)cc1 (configuration not stated),?,0%,i,?,-13%,-42%
O=C(CCS(=O)(=O)c1ccccc1)Nc1nnc(-c2ccco2)o1,2%[46.1 µM],0%,11µM*,2%[46.1 µM],?,14%

# High-throughput results: PubChem, National Center for Advancing Translational Sciences (NCATS)
